Measurements taken from PubChem BioAssay (NCATS).
Inconclusive results are not listed. This is one part of the list. Activity calls are given as the source filed them. Unless noted, calls follow the shape of the dose curve; as a rule, active = well fitted curve in the direction sought with a large enough effect; inconclusive = small, poorly fitted or top-dose-only effect, or another doubt; inactive = no such curve, though single readings can be large; an effect the other way counts as inactive or inconclusive.

What was measured:
[1] = qHTS for Inhibitors of the vitamin D receptor (VDR): Hit Validation using a Texas Red Assay (AID 602201); also: potency is read from the fitted curve at half-maximal effect
Outline: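 Fluorescence polarization (Ex 595/Em 615 nm) of Texas Red (7 nM) with 1.5 uM VDR-LBD and LG19078 (final concentrations). Compounds were incubated for 2 hours at room temperature.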

[2] = target: Rap guanine nucleotide exchange factor 3 (Homo sapiens) (UniProt O95398); test: Confirmatory qHTS for antagonist of cAMP-regulated guanine nucleotide exchange factor 3 (EPAC1) (AID 1645880); conditions: EPAC1 Rap1B-BODIPY-GDP exchange, fluorescence; activity, negative = inhibition: at 115 µM (top of the series); also: nearly all actives have a fitted effect of over 55% in size; also: potency is read from the fitted curve at half-maximal effect;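 as to activity, negative = inhibition: plate controls were DMSO only for no effect and full effect of the ATA control for full effect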
Outline: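 Released BODIPY-GDP fluoresces less than Rap1-bound BODIPY-GDP; the signal is followed at 480/540 nm at 5-min intervals over 30 min, after 5 min at room temperature. Reactions contain 100 nM EPAC1, 250 nM RAP1B-BODIPY-GDP and 50 uM GDP; results are normalized to ATA and DMSO.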

[3] = target: Rap guanine nucleotide exchange factor 3 (Homo sapiens) (UniProt O95398); test: Confirmatory qHTS for agonist of cAMP-regulated guanine nucleotide exchange factor 3 (EPAC1) (AID 1645881); also: nearly all actives have a fitted effect of over 75% in size; also: potency is read from the fitted curve at half-maximal effect;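 as to activation: EPAC1 catalysed release of BODIPY-GDP from Rap1B seen as fluorescence loss; 100% = effect of cAMP agonist control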
[4] = target: Rap guanine nucleotide exchange factor 4 (Homo sapiens) (UniProt Q8WZA2); test: Confirmatory qHTS for agonist of cAMP-regulated guanine nucleotide exchange factor 4 (EPAC2) (AID 1645884);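 also: nucleotide exchange releases bodipy-GDP from Rap1 and this lowers its fluorescence; nearly all actives have a fitted effect of over 65% in size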; also: potency is read from the fitted curve at half-maximal effect; as to activation: % is scaled to controls: 0 for no effect and ±100 for the full control effect
[5] = target: Rap guanine nucleotide exchange factor 4 (Homo sapiens) (UniProt Q8WZA2); test: Confirmatory qHTS for antagonist of cAMP-regulated guanine nucleotide exchange factor 4 (EPAC2) (AID 1645885); also: nearly all actives have a fitted effect of over 25% in size; also: potency is read from the fitted curve at half-maximal effect; as to activity change, negative = inhibition: % is scaled to controls: 0 for no effect and ±100 for the full control effect
[6] = target: Rap guanine nucleotide exchange factor 3 (Homo sapiens) (UniProt O95398); test: Counterscreen qHTS for antagonist of cAMP-regulated guanine nucleotide exchange factor 3 (EPAC1) (AID 1645888); also: % of control where 0% means no effect
Outline: (§1)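 Measured: fluorescence of BODIPY-GDP bound to Rap1B, which falls as exchange proceeds. Conditions include 50 uM competing GDP, 5 and 30 min reads, and a later cAMP challenge for antagonist detection.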

[7] = target: Rap guanine nucleotide exchange factor 3 (Homo sapiens) (UniProt O95398); test: Counterscreen qHTS for agonist of cAMP-regulated guanine nucleotide exchange factor 3 (EPAC1) (AID 1645889); also: nearly all actives have a fitted effect of over 40% in size; also: potency is read from the fitted curve at half-maximal effect; as to activation: % of control where 0% means no effect
Outline: as §1

[8] = AP1 Signaling Pathway (AID 357; active = well fitted curve in either direction with a large enough effect, not every such curve was filed as active;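 also: ME-180 reporter cells stimulated with EGF at its EC50 level; % is scaled to controls: 0 for no effect and ±100 for the full control effect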); conditions: ME-180 AP-1-bla reporter, EGF-induced, beta-lactamase ratio, 5 h; at 7.69 µM (top of the series) unless noted
Outline: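 In this screen, ME-180 cells in Opti-MEM with 0.5% dialyzed FBS received EC50 EGF and compound titrations for 5 h. AP-1 reporter beta-lactamase was detected via CCF4 ratio, giving AC50 for positive and negative modulators.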

[9] = Stat Signaling Pathway (AID 446; active = well fitted curve in either direction with a large enough effect, not every such curve was filed as active;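 also: ME-180 cervical cancer cells given 40 pM IL-6 alongside compound; SIE-controlled beta-lactamase reporter measured as 460/530 nm FRET emission ratio; % is scaled to controls: 0 for no effect and ±100 for the full control effect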)
Outline: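 Compound effects on IL-6-induced STAT reporter activity were measured in ME-180 cells. After overnight culture, cells were co-treated with 40 pM IL-6 for 5 hrs before beta-lactamase substrate loading at room temperature.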

[10] = target: Glucocorticoid receptor (Homo sapiens) (UniProt P04150); test: GR-GFP Redistribution (AID 450;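 active = compounds whose dose series gives a full or clear partial fitted curve of increased nuclear translocation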; also: potency is read from the fitted curve at half-maximal effect); conditions: U2OS GR-GFP nuclear translocation, laser cytometry, 2 h
[11] = qHTS Assay for Identification of Small Molecule Agonists for Hypoxia Response Element Signaling Pathway (AID 914; active = well fitted activation curve with a large enough effect in the signal ratio, with a control signal flat, not every such curve was filed as active; the % refers to the signal ratio; also: potency is read from the fitted curve at half-maximal effect); conditions: ME-180 (cervical carcinoma) HRE-bla reporter, beta-lactamase ratio, CoCl2, 17 h; activation: stronger effect = higher value
Outline: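 Positive modulation of EC50 CoCl2-induced hypoxia response element signaling is measured in ME-180 cells with a beta-lactamase reporter. Compounds are titrated, incubation runs 17 hours, and %Activity derives from the blue/green ratio.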

[12] = target: Tumor susceptibility gene 101 protein (Homo sapiens) (UniProt Q99816); test: qHTS Assay for Iinhibitors of HIV-1 Budding by Blocking the Interaction of PTAP/TSG101: Hit Validation (AID 651600); also: % is scaled to controls: 0 for no effect and ±100 for the full control effect; nearly all actives have a fitted effect of over 70% in size
Outline: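 FITC-PTAP peptide (50 nM final) binding to Tsg101 binding domain (10 uM final) was measured by polarization after 20 min at r.t. with compounds, in 10 mM HEPES pH 7.5 buffer with 0.15 M NaCl and 0.01% Tween 20.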

[13] = target: DNA polymerase iota (Homo sapiens) (UniProt Q9UNA4); test: qHTS for Inhibitors of Polymerase Iota: Confirmatory Assay for Cherry-picked Compounds (AID 720496); conditions: Pol iota primer extension, TAMRA/BHQ fluorescence; also: potency is read from the fitted curve at half-maximal effect
Outline: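 Kinetic fluorescence, 0 → 10 min, ex 525/em 598 nm. Pol iota 10 nM, 15 min RT preincubation with compound, then 50 nM (final) TAMRA/BHQ-2 primer-template substrate.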

Sequence of Rap guanine nucleotide exchange factor 4 (Homo sapiens) (Q8WZA2 whole entry, looked up): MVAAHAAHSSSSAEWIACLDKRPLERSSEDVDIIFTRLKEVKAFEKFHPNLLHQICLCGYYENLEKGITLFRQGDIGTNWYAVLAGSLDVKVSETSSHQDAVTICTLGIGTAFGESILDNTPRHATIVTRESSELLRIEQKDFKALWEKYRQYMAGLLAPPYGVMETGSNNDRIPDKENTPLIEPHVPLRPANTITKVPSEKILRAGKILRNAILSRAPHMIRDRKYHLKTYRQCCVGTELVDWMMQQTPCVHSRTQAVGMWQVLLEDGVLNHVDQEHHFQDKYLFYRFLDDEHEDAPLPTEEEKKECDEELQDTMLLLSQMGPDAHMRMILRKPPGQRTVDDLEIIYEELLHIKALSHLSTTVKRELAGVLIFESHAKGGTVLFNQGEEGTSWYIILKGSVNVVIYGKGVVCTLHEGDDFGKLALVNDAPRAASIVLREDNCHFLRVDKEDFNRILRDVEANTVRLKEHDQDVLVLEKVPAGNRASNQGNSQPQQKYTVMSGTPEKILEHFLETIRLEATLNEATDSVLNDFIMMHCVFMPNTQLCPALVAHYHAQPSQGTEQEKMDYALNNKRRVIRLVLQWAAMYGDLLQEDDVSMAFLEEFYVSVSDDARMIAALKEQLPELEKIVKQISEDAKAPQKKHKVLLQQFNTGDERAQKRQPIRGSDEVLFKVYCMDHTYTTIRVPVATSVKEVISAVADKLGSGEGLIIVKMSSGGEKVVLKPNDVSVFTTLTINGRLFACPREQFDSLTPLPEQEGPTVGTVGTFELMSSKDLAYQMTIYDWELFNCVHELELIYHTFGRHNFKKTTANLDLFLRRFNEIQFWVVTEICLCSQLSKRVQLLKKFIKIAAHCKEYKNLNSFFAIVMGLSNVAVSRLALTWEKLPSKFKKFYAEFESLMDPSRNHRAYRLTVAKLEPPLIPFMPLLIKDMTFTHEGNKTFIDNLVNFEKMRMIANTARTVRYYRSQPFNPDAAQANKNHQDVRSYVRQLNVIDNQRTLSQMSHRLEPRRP
Sequence of Rap guanine nucleotide exchange factor 3 (Homo sapiens) (O95398 whole entry, looked up): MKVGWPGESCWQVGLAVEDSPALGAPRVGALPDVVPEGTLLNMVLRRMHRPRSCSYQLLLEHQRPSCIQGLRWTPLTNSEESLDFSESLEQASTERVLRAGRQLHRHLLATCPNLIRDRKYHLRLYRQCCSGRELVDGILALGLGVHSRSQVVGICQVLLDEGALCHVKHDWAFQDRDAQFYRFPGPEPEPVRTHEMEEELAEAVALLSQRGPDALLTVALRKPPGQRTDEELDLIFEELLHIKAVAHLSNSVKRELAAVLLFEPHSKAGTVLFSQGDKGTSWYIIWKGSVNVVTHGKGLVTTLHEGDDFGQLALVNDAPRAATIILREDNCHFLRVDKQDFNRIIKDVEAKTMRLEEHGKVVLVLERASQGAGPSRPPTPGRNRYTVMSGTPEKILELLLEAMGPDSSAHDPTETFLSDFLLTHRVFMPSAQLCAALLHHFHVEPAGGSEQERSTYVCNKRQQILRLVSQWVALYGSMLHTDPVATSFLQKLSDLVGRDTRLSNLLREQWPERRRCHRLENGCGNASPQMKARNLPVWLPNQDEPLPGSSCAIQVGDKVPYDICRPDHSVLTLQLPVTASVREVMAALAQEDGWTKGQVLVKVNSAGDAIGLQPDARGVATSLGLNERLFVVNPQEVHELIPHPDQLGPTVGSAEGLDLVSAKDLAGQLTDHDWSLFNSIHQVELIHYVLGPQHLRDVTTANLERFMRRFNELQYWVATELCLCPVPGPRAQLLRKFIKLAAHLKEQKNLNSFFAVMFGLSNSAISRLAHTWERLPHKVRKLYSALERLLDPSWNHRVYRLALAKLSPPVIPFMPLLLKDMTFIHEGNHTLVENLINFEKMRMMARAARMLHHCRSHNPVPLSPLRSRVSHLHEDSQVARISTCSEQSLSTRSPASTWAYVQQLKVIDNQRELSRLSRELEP
Sequence of Tumor susceptibility gene 101 protein (Homo sapiens) (Q99816 whole entry, looked up, the tested form may be a part): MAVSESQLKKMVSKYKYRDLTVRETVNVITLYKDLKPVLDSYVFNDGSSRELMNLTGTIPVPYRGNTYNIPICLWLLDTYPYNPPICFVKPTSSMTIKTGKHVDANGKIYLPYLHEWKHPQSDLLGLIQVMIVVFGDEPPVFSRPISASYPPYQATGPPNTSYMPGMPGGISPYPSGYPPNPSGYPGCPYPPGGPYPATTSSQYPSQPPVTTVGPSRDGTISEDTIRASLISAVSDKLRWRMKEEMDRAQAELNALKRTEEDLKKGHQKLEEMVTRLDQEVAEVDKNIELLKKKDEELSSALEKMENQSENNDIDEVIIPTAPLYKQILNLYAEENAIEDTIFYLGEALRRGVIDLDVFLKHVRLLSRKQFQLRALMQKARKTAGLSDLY
Sequence of Glucocorticoid receptor (Homo sapiens) (P04150 whole entry, looked up): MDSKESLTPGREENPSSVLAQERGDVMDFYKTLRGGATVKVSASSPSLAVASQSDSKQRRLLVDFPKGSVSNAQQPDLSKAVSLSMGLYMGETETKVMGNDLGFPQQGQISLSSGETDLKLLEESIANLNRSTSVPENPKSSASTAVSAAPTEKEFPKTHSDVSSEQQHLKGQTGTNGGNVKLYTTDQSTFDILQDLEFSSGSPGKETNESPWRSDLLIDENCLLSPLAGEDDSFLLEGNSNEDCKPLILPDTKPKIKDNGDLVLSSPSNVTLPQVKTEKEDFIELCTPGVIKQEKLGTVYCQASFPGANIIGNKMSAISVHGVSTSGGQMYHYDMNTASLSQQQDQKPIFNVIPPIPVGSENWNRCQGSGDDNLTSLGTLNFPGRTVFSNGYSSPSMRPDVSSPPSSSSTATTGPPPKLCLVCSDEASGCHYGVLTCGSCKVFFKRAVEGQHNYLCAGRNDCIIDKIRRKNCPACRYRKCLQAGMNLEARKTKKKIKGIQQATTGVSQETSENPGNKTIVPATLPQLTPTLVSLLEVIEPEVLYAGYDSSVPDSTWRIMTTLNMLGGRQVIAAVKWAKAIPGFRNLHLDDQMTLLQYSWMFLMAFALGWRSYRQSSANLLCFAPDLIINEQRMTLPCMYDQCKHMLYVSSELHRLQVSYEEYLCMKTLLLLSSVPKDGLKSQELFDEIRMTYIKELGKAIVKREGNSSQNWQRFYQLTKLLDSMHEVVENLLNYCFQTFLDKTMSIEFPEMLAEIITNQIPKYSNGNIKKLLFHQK
Sequence of DNA polymerase iota (Homo sapiens) (Q9UNA4 whole entry, looked up): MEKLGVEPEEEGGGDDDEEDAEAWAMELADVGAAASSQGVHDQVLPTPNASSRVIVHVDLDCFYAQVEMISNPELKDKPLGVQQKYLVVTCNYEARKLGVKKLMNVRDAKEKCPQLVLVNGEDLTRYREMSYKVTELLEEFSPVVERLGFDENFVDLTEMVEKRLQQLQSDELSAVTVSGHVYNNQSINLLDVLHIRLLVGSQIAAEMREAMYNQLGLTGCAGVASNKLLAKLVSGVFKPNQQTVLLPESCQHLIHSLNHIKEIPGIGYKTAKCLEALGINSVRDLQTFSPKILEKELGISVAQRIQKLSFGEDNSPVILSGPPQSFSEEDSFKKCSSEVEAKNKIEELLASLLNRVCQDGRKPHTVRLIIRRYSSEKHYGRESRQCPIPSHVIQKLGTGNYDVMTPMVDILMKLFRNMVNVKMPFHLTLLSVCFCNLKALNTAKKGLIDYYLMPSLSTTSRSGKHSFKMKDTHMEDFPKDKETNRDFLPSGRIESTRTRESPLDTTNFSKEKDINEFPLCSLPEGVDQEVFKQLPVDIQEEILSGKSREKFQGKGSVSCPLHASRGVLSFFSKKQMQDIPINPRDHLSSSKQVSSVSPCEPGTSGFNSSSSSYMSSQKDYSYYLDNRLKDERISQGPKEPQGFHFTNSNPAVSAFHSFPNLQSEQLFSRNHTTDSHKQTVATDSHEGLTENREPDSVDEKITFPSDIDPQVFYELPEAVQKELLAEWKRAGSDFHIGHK

CC1=C(CO)C(=O)OC([C@@H](C)C2CC[C@H]3C4C[C@H]5O[C@]56[C@@H](O)C=CC(=O)[C@]6(C)C4CC[C@]23C)C1 (stereo not given in full)
active: Potency [1] 11.2 µM | Potency [2] 84.9 µM
inactive: Potency [3] | Potency [4] | Potency [5] | Potency [6] | Potency [7]

CCCCCCc1cc2cc(C(=O)NC)c(=N)oc2cc1O
inactive: activity change, negative = inhibition [8] -13% [at 17.2 µM] | outcome [9] | Potency [10] > 20.6 µM | Potency [2] | Potency [5] | Potency [6]
active: Potency [11] 3.98 µM | Potency [3] 89.1 µM | Potency [4] 100 µM

Cc1ccc(/C(O)=C2/C(=O)C(=O)OC2c2ccc(Cl)cc2)cc1 (stereo not given)
inactive: Potency [3] | activation [4] 1.22% [at 17.1 µM, percent relative to cAMP agonist control] | Potency [5] | activity change, negative = inhibition [6] -12.7% [at 30.8 µM] | activation [7] 5.06% [at 30.8 µM]
active: Potency [1] 7.08 µM | Potency [2] 39.8 µM

N#CC(C(=O)NCc1ccccc1)c1nc2ccccc2nc1N1CCCC1 (stereo not given)
active: Potency [3] 100 µM | Potency [4] 89.1 µM | Potency [5] 75.7 µM
inactive: Potency [12] | Potency [2] | Potency [6] | Potency [7]

COc1cc(OC)c(-c2cc(C(=O)O)ccc2OC)c(OC)c1
inactive: Potency [12] | Potency [2] | Potency [3] | activation [4] 1.75% [at 17.1 µM, percent relative to cAMP agonist control] | Potency [5] | activity change, negative = inhibition [6] -0.0153% [at 30.8 µM] | activation [7] 38.4% [at 30.8 µM]

Cc1ccc(C(=O)/C=C/c2cc(Br)cc(Br)c2O)o1
active: Potency [2] 26.9 µM
inactive: Potency [1] | Potency [3] | Potency [4] | Potency [5] | Potency [6] | Potency [7]

CC1=NOC(=O)/C1=C\c1ccc(-c2ccccc2Br)o1
inactive: Potency [1] | Potency [3] | Potency [4] | Potency [5] | Potency [6] | Potency [7]
active: Potency [2] 21.3 µM

NC1=CC(=O)C(=O)c2cccnc21
inactive: Potency [3] | activation [4] 3.71% [at 17.1 µM, percent relative to cAMP agonist control] | Potency [5] | activity change, negative = inhibition [6] -7.69% [at 30.8 µM] | activation [7] 11.2% [at 30.8 µM]
active: Potency [13] 42.3 µM | Potency [2] 10 µM

COc1ccc(N=Nc2nc3cc(Br)c(Br)cc3n2C)c(OC)c1
active: Potency [7] 12.6 µM
inactive: Potency [12] | Potency [2] | Potency [3] | activation [4] 3.19% [at 17.1 µM, percent relative to cAMP agonist control] | Potency [5] | activity change, negative = inhibition [6] 88.5% [at 30.8 µM]
